Screening results from PubChem.
Gal4-VP16 FLuc = counter-screen for ROR gamma inhibitors: Gal4-VP16 reporter | hit rate 3.5% among 310,000 | AID 2546 | Potency, µM (top dose mostly 53.6 µM), usual class: inhibitors | Drosophila S2 Gal4-VP16 UAS-luciferase, luminescence, 20 h;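 also: Gal4-VP16 expression switched on by copper sulfate through the metallothionein promoter; nearly all actives have a fitted effect of over 50% in size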
Chronic BCR inh = chronic active BCR signaling inhibition | ABC-DLBCL IkBa-CBG/CBR reporter, luminescence ratio, 4 h | Potency, µM (series often up to 46.1 µM), most hits filed as inhibitors | hit rate 0.05% among 340,000; active = well fitted inhibition curve with a large enough effect in the signal ratio, with a control signal flat, not every such curve was filed as active; inconclusive = small, poorly fitted or top-dose-only effect, or effect the other way, or a change in a side signal; the % refers to the signal ratio
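Concentration-response series (up to 46 uM) were applied to TMD8 dual-reporter cells for 4 h at 37C with doxycycline. Green/red ratio, after filter-overlap correction, defined %Activity; red signal alone was normalised to basal cells and zero luminescence.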
Giardia killer = kills Giardia lamblia. hit rate 0.15% among 340,000. activity change, % at 7.66 µM, hits read low. AID 540267. Giardia lamblia trophozoite viability; in the data active = activity change below about -80%; inconclusive = between about -30% and that limit;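 also: parasites exposed to compound for two days anaerobically before the ATP read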
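Viability, read as ATP luminescence: trophozoites at 100 cells/well, compound added, 48 hrs anaerobic at 37 deg C, then 15-30 min room-temperature development before reading.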
RORgamma inh = blocks mouse ROR gamma transcriptional activity. AID 2551. hit rate 5.4% among 310,000. Drosophila S2 Gal4-RORgamma UAS-luciferase reporter, 20 h. P51450. Potency, µM (doses to about 53.6 µM), hits mostly inhibitors; also: nearly all actives have a fitted effect of over 60% in size
Target sequence (P51450 whole entry, looked up, the tested form may be a part): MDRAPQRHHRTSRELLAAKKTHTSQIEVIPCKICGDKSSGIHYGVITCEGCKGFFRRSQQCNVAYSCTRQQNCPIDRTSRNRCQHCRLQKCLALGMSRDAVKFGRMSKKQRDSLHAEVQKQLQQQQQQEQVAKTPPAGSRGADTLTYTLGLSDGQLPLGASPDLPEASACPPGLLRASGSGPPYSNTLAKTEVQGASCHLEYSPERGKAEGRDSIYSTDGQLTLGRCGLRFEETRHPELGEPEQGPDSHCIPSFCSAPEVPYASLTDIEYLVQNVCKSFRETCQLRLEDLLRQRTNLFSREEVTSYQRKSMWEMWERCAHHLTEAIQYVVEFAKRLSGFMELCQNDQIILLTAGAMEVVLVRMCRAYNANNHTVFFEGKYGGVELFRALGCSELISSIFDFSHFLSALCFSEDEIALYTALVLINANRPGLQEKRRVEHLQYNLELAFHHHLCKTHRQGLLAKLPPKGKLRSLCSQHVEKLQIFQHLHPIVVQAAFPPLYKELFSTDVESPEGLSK
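Stably transfected Drosophila Schneider cells are the test system, with ROR gamma fused to Gal4 and luciferase under UAS control; luminescence is read after 20 hr of 700 uM copper sulfate induction at ambient temperature.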
MCF10A rereplic = inducers of DNA re-replication in MCF 10A breast cells. MCF 10A DNA re-replication, Hoechst nuclear intensity, 48 h. Potency, µM (top dose mostly 46.1 µM), most hits filed as activators. hit rate 2.9% among 350,000. AID 624296; also: nearly all actives have a fitted effect of over 50% in size
SW480 rereplic = DNA re-replication induction in SW480 cells. AID 624297. hit rate 1.8% among 340,000. Potency, µM (series often up to 46.1 µM), most hits filed as activators. SW480 DNA re-replication, Hoechst DNA content imaging, 48 h; also: nearly all actives have a fitted effect of over 55% in size
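Image-based DNA-content assay: after two days of treatment, nuclei were labelled with the DNA dye Hoechst and imaged, and hits were compounds raising the count of nuclei showing high fluorescence intensity.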
Numbers stand for hits; - = inactive; ? = inconclusive; . = not tested or not shown; [ ] = another dose, or the depositor's remark. This is a sample that favours compounds with a hit; in the whole collection about 8.3% have one here. Unless noted, calls follow the shape of the dose curve; as a rule, active = well fitted curve in the direction sought with a large enough effect; inconclusive = small, poorly fitted or top-dose-only effect, or another doubt; inactive = no such curve, though single readings can be large; an effect the other way counts as inactive or inconclusive.

SMILES	Gal4-VP16 FLuc	Chronic BCR inh	Giardia killer	RORgamma inh	MCF10A rereplic	SW480 rereplic
O=C(N/N=C/c1c[nH]c2ccccc12)c1ccc(Cl)cc1	?	-	-	10µM	-	-
COc1ccc2nc(NC(=O)Nc3ccccc3OC)sc2c1	-	?	-	-	?	2.9µM
C=C(C)CN(CC)Cc1c(C(=O)N(C)CCCC)nc2ccccn12	-	-	-	-	-	-
CCC1Oc2ccc(C)cc2N(CC(=O)NCCc2ccccc2)C1=O (centres undefined)	.	-	.	.	.	.
COC(=O)/C=C1/SC(=Nc2ccc(Cl)c(Cl)c2)NC1=O	-	-	-	-	25.9µM	-
COC(=O)c1cn(C(=O)c2ccc(C)cc2C)c2ccccc12	-	?	-	-	4.61µM	8.2µM
CC(C)CN(C(=O)COC(=O)C12CC3CC(CC(C3)C1)C2)c1c(N)n(Cc2ccccc2)c(=O)[nH]c1=O	.	?	-	.	-	4.1µM
c1ccc(CSc2nnc(-c3ccccc3)c(-c3ccccc3)n2)cc1	.	.	-	.	8.2µM	?
CCn1c2ccccc2c2cc(/C=N/NC(=O)c3cccc(C)c3)ccc21	-	?	-	-	5.8µM	?
CN(C)C(=S)NC(C)(C)C	-	-	-	-	-	-
CSC(=NC#N)N1CCN(c2c(C)cccc2C)CC1	-[10 µM]	-	-	11.2µM	-	-
CC(C)CN1C(=O)c2ccc(C(=O)Nc3nccs3)cc2C1=O	?	-	-	8.9µM	-	-
S=c1[nH]nc(-c2ccc(Cl)cc2)n1/N=C/C=C/c1ccco1	-	-	-	?	-	-
Cc1cc(CC(C)CC(C)(C)C)n(O)c(=O)c1 (centres undefined)	3.2µM	.	.	1.1µM	11µM	?
CN1C(=O)/C(=C/c2ccc(OCc3ccccc3F)cc2)NC1=S	-	?	-	?	?	-
CC(=O)Nc1c(Cl)cc2c(c1Cl)Cc1cc(C#N)ccc1-2	.	.	-	.	-	-
COc1ccc(NC(=S)N(CCCN2CCOCC2)Cc2cn(C)c3ccccc23)cc1OC	-	-	-	-	-	-
Cc1cccc(NC(=S)N(CCCN2CCOCC2)C(C)c2cc3ccccc3o2)c1 (centres undefined)	-[10 µM]	-	-	13µM	-	-
c1ccc(N2CCN(c3nc(NCc4ccco4)c4ccccc4n3)CC2)cc1	?	?	-	?	?	?
COc1ccc(NC(=S)NCCCc2ccccc2)cc1	13µM	-	-	3.5µM	-	18µM
Cc1nnc(C)n1/N=C/c1cccn1C	-	?	-	-	-	?
CCc1ccc(OCC(=O)Nc2ccc3c(c2)OCCO3)cc1	-	-	-	-	-	-
Cc1ccc(OCCNC(=O)/C=C/c2ccco2)cc1C	-	-	?	-	-	-
Cc1ccc(-n2nc3c(=O)n(CC(=O)NCCc4ccc(Cl)cc4)nc(C)c3c2C)cc1	13µM	-	-	-	-	-
CC(C)(O)CN(C(=O)c1ccccc1)C1CCCCC1	.	.	-	.	-	-
SMILES	Gal4-VP16 FLuc	Chronic BCR inh	Giardia killer	RORgamma inh	MCF10A rereplic	SW480 rereplic
CCCC(=O)Nc1ccc(-c2nc3ncccc3o2)cc1	-	?	-	?	-	-
CNc1ccc(Br)cc(C(=O)/C=C/c2cccc(OC)c2)c1=O	?	?	-	?	18µM	?
C(=N\NCc1ccccc1)/c1ccc2ncccc2c1	-	-	-	-	-	?
Cc1cc(/C=C(\C#N)C(=O)NC2CCCCCC2)c(C)[nH]1	-	?	-	-	-	-
Cc1ccc(-c2nn(-c3ccccc3)cc2C=C2C(=O)CC(C)(C)CC2=O)cc1	-	?	-	-	?	-[9.22 µM]
COc1ccc(C2NC(=O)NC3=C2CCc2ccccc23)cc1 (centres undefined)	-	?	-	-	?	?
CCOc1ccccc1N(C(=O)c1ccccc1Cl)C1=NC(C)(C)CS1	-	-	-	18µM	-	-
